# Reference: PubChem BioAssay (NCATS)
# Where “and” joins values, the source holds several entries; their conditions need not be identical. Equal entries are not always repeated. Inconclusive results are not listed. Calls of active or inactive are those of the source. Unless noted, the call rests on the fitted dose curve; in most records, active means well fitted curve in the direction sought with a large enough effect; inconclusive means small, poorly fitted or top-dose-only effect, or another doubt; inactive means no such curve, though single readings can be large; an effect the other way counts as inactive or inconclusive.
# Assays:
# [1] = qHTS assay for small molecule agonists of the antioxidant response element (ARE) signaling pathway (AID 651741; active means well fitted activation curve with a large enough effect in the signal ratio; the % refers to the signal ratio; further: potency means the concentration at half of the fitted maximal effect; on activation: % of control where 0% means no effect); details: HepG2 ARE-bla reporter, beta-lactamase FRET ratio, 16 h; series mostly up to 96 µM
# Summary of the method: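 HepG2 ARE-bla cells plated at 2,000 cells/well and incubated 5 h at 37 C/5% CO2 received 23 nL compound in DMSO. After 16 h at 37 C, LiveBLAzer B/G FRET substrate was applied for 2 h at room temperature and fluorescence read.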
# [2] = qHTS assay for small molecule activators of the p53 signaling pathway (AID 651743; active means well fitted activation curve with a large enough effect in the signal ratio, not every such curve was filed as active; the % refers to the signal ratio; further: potency means the concentration at half of the fitted maximal effect; on activation: % of control where 0% means no effect); details: HCT-116 p53RE-bla, beta-lactamase FRET ratio, 16 h; activation: stronger effect = higher value
# Summary of the method: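 HCT-116 p53RE-bla, 4,000 cells/well; 5 h settle; cpd/DMSO 16 h, 37 C; LiveBLAzer B/G 2 h RT; fluorescence intensity.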
# [3] = qHTS assay for small molecule activators of the nuclear factor-kappa B (NF-kB) signaling pathway (AID 651749; active means well fitted activation curve with a large enough effect in the signal ratio; the % refers to the signal ratio; further: % of control where 0% means no effect); details: NF-kB-bla ME-180 cells, beta-lactamase FRET ratio, 16 h; stronger effect = higher value
# Summary of the method: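 Incubation lasted 16 hr at 37C in 5% CO2 after 23 nL compound addition to ME-180 NF-kB-bla cells. Activation appears as beta-lactamase-mediated FRET loss.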
# [4] = qHTS assay for small molecule disruptors of the mitochondrial membrane potential - 1 hr assay (AID 651754; calls by dose curve; further: nearly all actives have a fitted effect of over 35% in size; further: potency means the concentration at half of the fitted maximal effect); details: series mostly up to 92.2 µM
# Summary of the method: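 Steps: seed HepG2 cells and let attach overnight; pin-transfer compound or vehicle; incubate 1 hr at 37C; add Mito-MPS dye for 30 min; read two-channel fluorescence for monomer and aggregate forms.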
# [5] = Cell Proliferation Assay against the HBL1 Cell Line (AID 651646); details: HBL1 DLBCL cells; at 46.1 µM (top of the series) unless noted;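 further: cells exposed to compound for 48 h before reading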
# Summary of the method: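 HBL1 ABC DLBCL cells, 500/well in RPMI with 5% FBS, treated for 48 h at 37C. Viability read by CellTiter-Glo luminescence, normalized to DMSO as 100% and 9.2 uM bortezomib as 0%.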
# [6] = qHTS Assay for Identification of Small Molecule Antagonists for NFkB Signaling Pathway. (AID 624479; calls by dose curve; further: potency means the concentration at half of the fitted maximal effect); details: NFkB pathway reporter cell assay, antagonist mode; series mostly up to 38.3 µM
# [7] = Cytotoxicity counterscreen for NFkB agonists and antagonists (AID 624476); details: NFkB reporter cell line viability counterscreen; series mostly up to 46.1 µM;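 further: cells exposed to compound for 48 hours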; further: potency means the concentration at half of the fitted maximal effect
# [8] = Cell Proliferation Assay against the TMD8 Cell Line (Caspase readout at 16 hrs) (AID 651712); details: TMD8 lymphoma cells, caspase activation luminescence; series mostly up to 46.1 µM; further: potency means the concentration at half of the fitted maximal effect
# Summary of the method: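 TMD8 cells in RPMI with 5% FBS were treated with compound for 16 h at 37 C, then caspase 3/7 activation was read by Caspase-Glo luminescence. Percent activity was scaled to DMSO (0%) and 9.2 uM bortezomib final (100%).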
# [9] = Cell Proliferation Assay against the TMD8 Cell Line (Caspase readout at 8 hrs) (AID 651713); details: TMD8 lymphoma cells, caspase activation luminescence; series mostly up to 46.1 µM; further: potency means the concentration at half of the fitted maximal effect
# Summary of the method: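 Percent activity derived from Caspase-Glo signal, DMSO set to 0% and bortezomib (9.2 uM final) to 100%. TMD8 cells were exposed to compound for 8 h in RPMI with 5% FBS.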
# [10] = qHTS Assay for Identification of Small Molecule Agonists for NFkB Signaling Pathway. (AID 624478); details: NFkB pathway reporter cell assay, agonist mode, cells co-stimulated with 10 pM TNF alpha; series mostly up to 46.1 µM;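 further: compounds tested together with TNF alpha at its EC50 of 10 pM; 0% is about no effect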
# Summary of the method: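 Cells carrying an NFkB response element-driven beta-lactamase gene are co-treated with compound and 10 pM TNF alpha for 5 h, and reporter activity is then read as 460 and 530 nm fluorescence.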
# [11] = Cell Proliferation Assay against the TMD8 Cell Line (AID 651645); details: TMD8 DLBCL cell line proliferation/viability; at 46.1 µM (top of the series) unless noted;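 further: cells exposed to compound for 48 h before reading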
# Summary of the method: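 500 TMD8 cells/well, RPMI + Glutamax, no phenol red, 5% FBS; cpd added immediately; 48 h, 37C, 5% CO2; CellTiter-Glo, luminescence. Controls: DMSO = 100%, bortezomib 9.2 uM final = 0%.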
smiles,measurement,setting,value
CN(C)NC(=O)CCC(=O)O,Potency,[1],inactive
same,activation,[2],0.825% (inactive) and -3.72% (inactive)
same,activation,[3],0.502% (inactive) and -0.298% (inactive)
same,Potency,[4],inactive
Nc1ccc([N+](=O)[O-])cc1O,Potency,[1],13.3 µM (active) and 15.4 µM (active)
COc1cc2c(cc1O)CC[C@@H]1[C@@H]2CC[C@]2(C)[C@@H](O)CC[C@@H]12,"viability, percent of control",[5],37.3%
CCCCC(CC)COC(=O)c1ccccc1C(=O)O (configuration not stated),Potency,[1],54.5 µM (active)
CC(C)(c1ccc(O)cc1)c1ccc(O)cc1,Potency,[1],42.2 µM (active) and 47.3 µM (active) and 30.6 µM (active)
same,Potency,[4],26.6 µM (active) and 13.3 µM (active)
C[C@@]12O[C@@H](C[C@]1(O)CO)n1c3ccccc3c3c4c(c5c6ccccc6n2c5c31)CNC4=O,Potency,[6],1.49 µM (active)
CC(C)(C)c1[nH]cnc1C=c1[nH]c(=O)c(=Cc2ccccc2)[nH]c1=O,Potency,[7],18.7 µM (active)
same,Potency,[6],16.8 µM (active)
same,Potency,[8],0.0235 µM (active)
same,Potency,[9],0.059 µM (active)
Cc1c(C(=O)Nc2cccc(C(F)(F)F)c2)cc(-c2ccccc2)n1CCCN1CCOCC1,Potency,[7],inactive
same,outcome,[10],inactive
same,viability (% of control),[11],3.39%
same,"viability, percent of control",[5],18.7%
CCCCN1CCC(CNC(=O)c2c3n(c4ccccc24)CCCO3)CC1,viability (% of control),[11],119%
CC(C)(O)C(=O)Nc1ccc([N+](=O)[O-])c(C(F)(F)F)c1,Potency,[1],66.8 µM (active)
same,activation,[2],4.44% (inactive)
same,Potency,[4],29.8 µM (active)
CCCCCC[C@H]1C(=O)O[C@H](C)[C@H](NC(=O)c2cccc(NC=O)c2O)C(=O)O[C@@H](C)[C@@H]1OC(=O)CC(C)C,Potency,[1],4.33 µM (active)
same,Potency,[2],0.02 µM (active)
same,activation,[3],2.55% (inactive)
CC[C@@H](C(=O)O)C1CC[C@H](C)C([C@@H](C)[C@H](O)[C@H](C)C(=O)[C@H](CC)C2O[C@]3(C=C[C@@H](O)[C@]4(CC[C@@](C)(C5CC[C@](O)(CC)[C@H](C)O5)O4)O3)[C@H](C)C[C@@H]2C)O1 (some centres not stated),Potency,[7],8.33 µM (active)
same,Potency,[6],11.9 µM (active)
C1=CCOCc2cc(ccc2OCCN2CCCC2)Nc2nccc(n2)-c2cccc(c2)OCC1,Potency,[6],0.943 µM (active)
CO[C@H]1C=CC=C(C)C(=O)NC2=CC(=O)C(NCCN(C)C)=C(C[C@@H](C)C[C@H](OC)[C@@H](O)[C@@H](C)C=C(C)[C@@H]1OC(N)=O)C2=O,Potency,[7],20.9 µM (active)
same,Potency,[6],0.0008 µM (active)
O=[N+]([O-])/N=C1\NCCN1Cc1ccc(Cl)nc1,Potency,[1],inactive
Cc1ccccc1-n1c(Cn2cnc3c(N)ncnc32)nc2cccc(C)c2c1=O,Potency,[7],13.2 µM (active)
same,outcome,[10],inactive
same,Potency,[6],inactive
same,viability (% of control),[11],15.8%
same,"viability, percent of control",[5],62.6%
CCOc1ccc(Nc2nc(-c3c(C)nc4ccccn34)cs2)cc1,Potency,[6],0.335 µM (active)
Cc1nc2cnc3ccc(C#Cc4cccnc4)cc3c2n1-c1ccc(C(C)(C)C#N)cc1,Potency,[6],18.8 µM (active)
CC1CC(C)C(=O)C(C(O)CC2CC(=O)NC(=O)C2)C1 (configuration not stated),Potency,[7],inactive
same,outcome,[10],inactive
same,Potency,[6],1.09 µM (active)
same,viability (% of control),[11],1.51% [at 92.2 µM]
same,"viability, percent of control",[5],43.6% [at 92.2 µM]
same,Potency,[8],1.91 µM (active)
same,Potency,[9],17.1 µM (active)
CCO/N=C(\CC)C1=C(O)CC(c2c(C)cc(C)cc2C)CC1=O (configuration not stated),activation,[2],0.237% (inactive)
same,activation,[3],0.436% (inactive)
CC(=O)Nc1ccc(OC[C@](C)(O)C(=O)Nc2ccc([N+](=O)[O-])c(C(F)(F)F)c2)cc1,Potency,[7],inactive
same,outcome,[10],inactive
same,Potency,[6],inactive
same,viability (% of control),[11],86.6%
same,"viability, percent of control",[5],96.7%
same,Potency,[8],inactive
same,Potency,[9],inactive
Nc1cccc2c(N)cccc12,Potency,[1],27.3 µM (active)
same,Potency,[4],2.98 µM (active)
CCCCCCCCc1ccc(O)cc1,activation,[2],0.0262% (inactive) and -2.23% (inactive)
c1cc(-c2cnn3cc(-c4ccc(OCCN5CCCCC5)cc4)cnc23)ccn1,Potency,[6],9.43 µM (active)
same,Potency,[9],23.5 µM (active)
COCCn1c2c([n+](Cc3cnccn3)c1C)C(=O)c1ccccc1C2=O,Potency,[6],0.0047 µM (active)
CC[C@H](CO)Nc1nc(NCc2ccccc2)c2ncn(C(C)C)c2n1,Potency,[6],11.9 µM (active)
CC(C)[C@]12O[C@H]1[C@@H]1O[C@]13[C@]1(O[C@H]1C[C@H]1C4=C(CC[C@@]13C)C(=O)OC4)[C@@H]2O,Potency,[7],0.0332 µM (active)
same,outcome,[10],inactive
same,Potency,[6],0.0335 µM (active)
same,viability (% of control),[11],3.13%
same,"viability, percent of control",[5],35%
same,Potency,[8],0.0132 µM (active)
same,Potency,[9],0.132 µM (active)
COc1nn(CSP(=S)(OC)OC)c(=O)s1,Potency,[1],inactive
same,activation,[2],0.0507% (inactive)
same,activation,[3],-0.901% (inactive)
O=C(Oc1ccc([N+](=O)[O-])cc1)N1CCC(C(O)(c2ccc3c(c2)OCO3)c2ccc3c(c2)OCO3)CC1,Potency,[7],inactive
same,outcome,[10],inactive
same,Potency,[6],inactive
same,viability (% of control),[11],68.8%
same,"viability, percent of control",[5],72%
same,Potency,[9],inactive
